# According to the supplement of paper PMC4022240:
# ± gives the standard deviation.
# T1: HaloTag-ATRX ADD domain (163-292)
# T1 chain: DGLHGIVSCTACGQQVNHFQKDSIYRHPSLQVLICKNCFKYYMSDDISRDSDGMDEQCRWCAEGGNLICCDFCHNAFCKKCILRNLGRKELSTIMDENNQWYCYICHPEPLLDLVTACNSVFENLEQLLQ
# B1: H3 112-124 I H A Kac R V T I M P K D I (peptide)
# chain: IHAKRVTIMPKDI
# B2: H3 112-124 I H A Kme R V T I M P Kme2 D I (peptide)
# chain: IHAKRVTIMPKDI
# B3: H3 112-124 I H A Kme2 Rme2a V T I M P K D I (peptide)
# chain: IHAKRVTIMPKDI
# B4: H3 112-124 I H A Kme2 Rme V T I M P K D I (peptide)
# chain: IHAKRVTIMPKDI
# B5: H3 112-124 I H A Kme R V T I M P Kme D I (peptide)
# chain: IHAKRVTIMPKDI
# B6: H3 112-124 I H A Kme Rcit V T I M P K D I (peptide)
# chain: IHAKRVTIMPKDI
# B7: H3 112-124 I H A Kme R V T I M P Kac D I (peptide)
# chain: IHAKRVTIMPKDI
# B8: H3 112-124 I H A Kme R V T I M P K D I (peptide)
# chain: IHAKRVTIMPKDI
# B9: H3 112-124 I H A Kac Rme2s V T I M P K D I (peptide)
# chain: IHAKRVTIMPKDI
# B10: H3 112-124 I H A Kme Rme2s V T I M P K D I (peptide)
# chain: IHAKRVTIMPKDI
# What was measured:
# Assay in all cases: peptide microarray binding signal (635 nm), min-max normalized on array (fraction of array maximum); higher = stronger binding
# Conditions in all cases: peptide region: H3 112-124
# [1] = biological target: T1, HaloTag-ATRX ADD domain (163-292)
# How it was run: (§1)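 Arrays carried histone 13-mer peptide–cellulose conjugates printed in triplicate on nitrocellulose alongside a Cy3 tracer. After overnight blocking at 4°C, they were incubated for 1 h at 4°C with biotin-labelled HaloTag reader fusions (10 nM to 1 μM) plus streptavidin-Alexa Fluor 647, or with rabbit histone antibodies (1:10,000 to 1:2,000) plus anti-rabbit Alexa 647. Scanning on an Axon GenePix 4000B used 635 nm for signal and 532 nm for misprints. The binding signal reported is each triplicate's mean spot intensity after per-library min-max scaling.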
# [2] = biological target: HaloTag-ING2 PHD (mouse Ing2 200-280)
# How it was run: as §1
# [3] = biological target: anti-H3K4me3 antibody ab8580
# How it was run: as §1
# [4] = biological target: anti-H3K9me3 antibody ab8898
# How it was run: as §1
# [5] = peptide modifications: H3K115ac, binder concentration: 1:2,000 dilution
# [6] = peptide modifications: H3K115ac, binder concentration: 1:10,000 dilution
# [7] = peptide modifications: H3K115me1 H3K122me2, binder concentration: 1:2,000 dilution
# [8] = peptide modifications: H3K115me1 H3K122me2, binder concentration: 1:10,000 dilution
# [9] = peptide modifications: H3K115me2 H3R116me2a, binder concentration: 1:2,000 dilution
# [10] = peptide modifications: H3K115me2 H3R116me2a, binder concentration: 1:10,000 dilution
# [11] = peptide modifications: H3K115me2 H3R116me1, binder concentration: 1:2,000 dilution
# [12] = peptide modifications: H3K115me2 H3R116me1, binder concentration: 1:10,000 dilution
# [13] = peptide modifications: H3K115me1 H3K122me1, binder concentration: 1:2,000 dilution
# [14] = peptide modifications: H3K115me1 H3K122me1, binder concentration: 1:10,000 dilution
# [15] = peptide modifications: H3K115me1 H3R116cit, binder concentration: 1:2,000 dilution
# [16] = peptide modifications: H3K115me1 H3R116cit, binder concentration: 1:10,000 dilution
# [17] = peptide modifications: H3K115me1 H3K122ac, binder concentration: 1:2,000 dilution
# [18] = peptide modifications: H3K115me1 H3K122ac, binder concentration: 1:10,000 dilution
# [19] = peptide modifications: H3K115me1, binder concentration: 1:2,000 dilution
# [20] = peptide modifications: H3K115me1, binder concentration: 1:10,000 dilution
# [21] = peptide modifications: H3K115ac H3R116me2s, binder concentration: 1:2,000 dilution
# [22] = peptide modifications: H3K115ac H3R116me2s, binder concentration: 1:10,000 dilution
# [23] = peptide modifications: H3K115me1 H3R116me2s, binder concentration: 1:2,000 dilution
# [24] = peptide modifications: H3K115me1 H3R116me2s, binder concentration: 1:10,000 dilution
binder,measurement,setting,value
B1,peptide microarray binding signal,"[1]; peptide modifications: H3K115ac, binder concentration: 50 nM",0.0131 ± 0.00019
same,peptide microarray binding signal,"[1]; peptide modifications: H3K115ac, binder concentration: 500 nM",0.0422 ± 0.0053
same,peptide microarray binding signal,"[2]; peptide modifications: H3K115ac, binder concentration: 10 nM",0.0158 ± 0.0028
same,peptide microarray binding signal,"[2]; peptide modifications: H3K115ac, binder concentration: 100 nM",0.0152 ± 0.00051
same,peptide microarray binding signal,[3]; [5],0.00323 ± 0.00038
same,peptide microarray binding signal,[3]; [6],0.00228 ± 0.00013
same,peptide microarray binding signal,[4]; [5],0.00832 ± 0.00014
same,peptide microarray binding signal,[4]; [6],0.00329 ± 0.00029
B2,peptide microarray binding signal,"[1]; peptide modifications: H3K115me1 H3K122me2, binder concentration: 50 nM",0.00423 ± 4.3e-05
same,peptide microarray binding signal,"[1]; peptide modifications: H3K115me1 H3K122me2, binder concentration: 500 nM",0.00881 ± 0.00019
same,peptide microarray binding signal,"[2]; peptide modifications: H3K115me1 H3K122me2, binder concentration: 10 nM",0.0148 ± 0.0012
same,peptide microarray binding signal,"[2]; peptide modifications: H3K115me1 H3K122me2, binder concentration: 100 nM",0.0263 ± 0.0033
same,peptide microarray binding signal,[3]; [7],0.0016 ± 6.6e-05
same,peptide microarray binding signal,[3]; [8],0.001826 ± 1.7e-05
same,peptide microarray binding signal,[4]; [7],0.00125 ± 6.5e-05
same,peptide microarray binding signal,[4]; [8],0.00133 ± 2.3e-05
B3,peptide microarray binding signal,"[1]; peptide modifications: H3K115me2 H3R116me2a, binder concentration: 50 nM",0.00392 ± 0.00012
same,peptide microarray binding signal,"[1]; peptide modifications: H3K115me2 H3R116me2a, binder concentration: 500 nM",0.0121 ± 0.00062
same,peptide microarray binding signal,"[2]; peptide modifications: H3K115me2 H3R116me2a, binder concentration: 10 nM",0.013 ± 0.0011
same,peptide microarray binding signal,"[2]; peptide modifications: H3K115me2 H3R116me2a, binder concentration: 100 nM",0.015 ± 0.0041
same,peptide microarray binding signal,[3]; [9],0.00655 ± 0.00081
same,peptide microarray binding signal,[3]; [10],0.00291 ± 6.6e-05
same,peptide microarray binding signal,[4]; [9],0.00612 ± 0.00057
same,peptide microarray binding signal,[4]; [10],0.00346 ± 0.00033
B4,peptide microarray binding signal,"[1]; peptide modifications: H3K115me2 H3R116me1, binder concentration: 50 nM",0.00978 ± 0.00067
same,peptide microarray binding signal,"[1]; peptide modifications: H3K115me2 H3R116me1, binder concentration: 500 nM",0.0323 ± 0.001
same,peptide microarray binding signal,"[2]; peptide modifications: H3K115me2 H3R116me1, binder concentration: 10 nM",0.0352 ± 0.017
same,peptide microarray binding signal,"[2]; peptide modifications: H3K115me2 H3R116me1, binder concentration: 100 nM",0.0291 ± 0.0025
same,peptide microarray binding signal,[3]; [11],0.0244 ± 0.00081
same,peptide microarray binding signal,[3]; [12],0.0144 ± 0.0052
same,peptide microarray binding signal,[4]; [11],0.00761 ± 0.0024
same,peptide microarray binding signal,[4]; [12],0.0104 ± 0.00061
B5,peptide microarray binding signal,"[1]; peptide modifications: H3K115me1 H3K122me1, binder concentration: 50 nM",0.00511 ± 9.8e-05
same,peptide microarray binding signal,"[1]; peptide modifications: H3K115me1 H3K122me1, binder concentration: 500 nM",0.0109 ± 9.7e-05
same,peptide microarray binding signal,"[2]; peptide modifications: H3K115me1 H3K122me1, binder concentration: 10 nM",0.0179 ± 0.0021
same,peptide microarray binding signal,"[2]; peptide modifications: H3K115me1 H3K122me1, binder concentration: 100 nM",0.0298 ± 0.0035
same,peptide microarray binding signal,[3]; [13],0.00187 ± 0.00022
same,peptide microarray binding signal,[3]; [14],0.00234 ± 0.00015
same,peptide microarray binding signal,[4]; [13],0.00121 ± 5.5e-05
same,peptide microarray binding signal,[4]; [14],0.00115
B6,peptide microarray binding signal,"[1]; peptide modifications: H3K115me1 H3R116cit, binder concentration: 50 nM",0.00947 ± 0.0002
same,peptide microarray binding signal,"[1]; peptide modifications: H3K115me1 H3R116cit, binder concentration: 500 nM",0.0238 ± 0.00041
same,peptide microarray binding signal,"[2]; peptide modifications: H3K115me1 H3R116cit, binder concentration: 10 nM",0.0192 ± 0.00041
same,peptide microarray binding signal,"[2]; peptide modifications: H3K115me1 H3R116cit, binder concentration: 100 nM",0.037 ± 0.0012
same,peptide microarray binding signal,[3]; [15],0.00225 ± 5.2e-05
same,peptide microarray binding signal,[3]; [16],0.00434 ± 0.00036
same,peptide microarray binding signal,[4]; [15],0.00249 ± 6.3e-05
same,peptide microarray binding signal,[4]; [16],0.00248 ± 5.9e-05
B7,peptide microarray binding signal,"[1]; peptide modifications: H3K115me1 H3K122ac, binder concentration: 50 nM",0.00345 ± 6.5e-05
same,peptide microarray binding signal,"[1]; peptide modifications: H3K115me1 H3K122ac, binder concentration: 500 nM",0.0061 ± 0.00013
same,peptide microarray binding signal,"[2]; peptide modifications: H3K115me1 H3K122ac, binder concentration: 10 nM",0.00746 ± 0.00035
same,peptide microarray binding signal,"[2]; peptide modifications: H3K115me1 H3K122ac, binder concentration: 100 nM",0.0111 ± 0.00029
same,peptide microarray binding signal,[3]; [17],0.00249 ± 0.0011
same,peptide microarray binding signal,[3]; [18],0.001484 ± 1.4e-05
same,peptide microarray binding signal,[4]; [17],0.000997 ± 1.4e-05
same,peptide microarray binding signal,[4]; [18],0.00104 ± 2.8e-05
B8,peptide microarray binding signal,"[1]; peptide modifications: H3K115me1, binder concentration: 50 nM",0.00774 ± 0.00015
same,peptide microarray binding signal,"[1]; peptide modifications: H3K115me1, binder concentration: 500 nM",0.0198 ± 0.0023
same,peptide microarray binding signal,"[2]; peptide modifications: H3K115me1, binder concentration: 10 nM",0.00668 ± 0.00016
same,peptide microarray binding signal,"[2]; peptide modifications: H3K115me1, binder concentration: 100 nM",0.0314 ± 0.0099
same,peptide microarray binding signal,[3]; [19],0.00168 ± 0.00023
same,peptide microarray binding signal,[3]; [20],0.001997 ± 1.8e-05
same,peptide microarray binding signal,[4]; [19],0.0034 ± 0.00038
same,peptide microarray binding signal,[4]; [20],0.00236 ± 0.00015
B9,peptide microarray binding signal,"[1]; peptide modifications: H3K115ac H3R116me2s, binder concentration: 50 nM",0.005956 ± 4.1e-05
same,peptide microarray binding signal,"[1]; peptide modifications: H3K115ac H3R116me2s, binder concentration: 500 nM",0.0125 ± 0.0017
same,peptide microarray binding signal,"[2]; peptide modifications: H3K115ac H3R116me2s, binder concentration: 10 nM",0.0167 ± 0.0042
same,peptide microarray binding signal,"[2]; peptide modifications: H3K115ac H3R116me2s, binder concentration: 100 nM",0.0203 ± 0.0028
same,peptide microarray binding signal,[3]; [21],0.00436 ± 0.00063
same,peptide microarray binding signal,[3]; [22],0.00576 ± 0.00047
same,peptide microarray binding signal,[4]; [21],0.00375 ± 0.00054
same,peptide microarray binding signal,[4]; [22],0.00398 ± 0.00024
B10,peptide microarray binding signal,"[1]; peptide modifications: H3K115me1 H3R116me2s, binder concentration: 50 nM",0.00257 ± 2.3e-05
same,peptide microarray binding signal,"[1]; peptide modifications: H3K115me1 H3R116me2s, binder concentration: 500 nM",0.00552 ± 0.00018
same,peptide microarray binding signal,"[2]; peptide modifications: H3K115me1 H3R116me2s, binder concentration: 10 nM",0.004 ± 0.00015
same,peptide microarray binding signal,"[2]; peptide modifications: H3K115me1 H3R116me2s, binder concentration: 100 nM",0.00716 ± 0.00083
same,peptide microarray binding signal,[3]; [23],0.000906 ± 2.8e-05
same,peptide microarray binding signal,[3]; [24],0.00137 ± 1.3e-05
same,peptide microarray binding signal,[4]; [23],0.00156 ± 0.00014
same,peptide microarray binding signal,[4]; [24],0.00127 ± 1.3e-05
